From PubChem BioAssay AID2501 (Southern Research Specialized Biocontainment Screening …, 2010)
Among all 2,200 compounds or so, about 1,200 (55%) were called active. The set was probably picked from earlier hits. Some of the results follow. A number with no mark means an inactive call. No cut-off is given here; in the data, nearly all actives have IC50 up to about 92 µM.

experiment: counter assay for TAg ATPase ADP read-out – biochemical, ADP-Hunter, fluorescence, counter-screen (AID 2501); details: series mostly up to 100 µM; inhibition: at the top concentration;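 note: purified T antigen ATPase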;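 for inhibition: 0% = enzyme with vehicle and 100% = reference inhibitor wells; higher means more inhibition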

Row | SMILES | inhibition | IC50
1 | C=CCOC(=O)C1=C(C)N=c2s/c(=C3\C(=O)N(CC(=O)O)c4ccccc43)c(=O)n2C1c1ccc(OC)cc1 (configuration not stated) | 16.1% | 
2 | Cc1cccc(C(=O)Nc2ccc(O)cc2)c1 |  | 4.37 µM (active)
3 | O=[N+]([O-])c1cccc(NC(=S)NCc2ccncc2)c1 | -17.7% | 
4 | COc1cc2c(cc1OC)C[N+](C)(C)CC2 |  | 72.6 µM (active)
5 | CCN(CC)c1ccc(C(=O)n2cnc3ccccc32)cc1 | 1.76% | 
6 | O=C(c1ccccc1)N1CCN(c2ccc(NCc3ccc4c(c3)OCO4)cc2)CC1 |  | 5.7 µM (active)
7 | O=C(CN1C(=O)S/C(=C\C=C\c2ccccc2)C1=O)Nc1ccc(C(=O)O)cc1 | 18.8% | 
8 | COc1ccc(/C=N/NC(=O)c2ccc(Br)cc2)cc1CN1CCOCC1 |  | 13 µM (active)
9 | Cc1ccc(C)n1-c1cccc(C(=O)O)c1 | -51.9% | 
10 | O=C(c1ccco1)N1CCN(C(=S)Nc2ccc(F)c(Cl)c2)CC1 |  | 39.5 µM (active)
11 | NC(=O)Nc1ccc(Nc2ccccc2)cc1 |  | 4.72 µM (active)
12 | COc1ccc2[nH]c(=O)c(CNc3ccccc3OC)cc2c1 | -127% | 
13 | COc1ccc(NC2CCCN(C(=O)c3ccc(OC)o3)C2)cc1 (configuration not stated) |  | 10.4 µM (active)
14 | Cc1ccc(CNC(=O)C2CC(c3ccccc3[N+](=O)[O-])=NO2)cc1 (configuration not stated) | 4.09% | 
15 | CCS(=O)(=O)c1nc(S(=O)(=O)c2ccc(Cl)cc2)c(NCc2ccccn2)s1 | -28.7% | 
16 | C[C@@H]1O[C@@H](OC2C(O)C(OCCc3ccc(O)c(O)c3)OC(CO)C2OC(=O)/C=C/c2ccc(O)c(O)c2)[C@H](O)[C@H](O)[C@H]1O (some centres not stated) |  | 6.02 µM (active)
17 | COc1ccc(-n2c(SCC(=O)Nc3ccc(Cl)cc3)nc(O)c(Cc3ccccc3)c2=O)cc1 | -18.5% | 
18 | CC(C)(C)OC(=O)N/N=C/c1ccc(N2CCOCC2)s1 |  | 8.25 µM (active)
19 | CC(C)C(C(=O)O)N1C(=O)/C(=C/C=C/c2ccco2)SC1=S (configuration not stated) | -26.3% | 
20 | CCOC(=O)C1(CCc2ccccc2)CCN(C(=O)CCc2cnn(C)c2)CC1 | -29.5% | 
21 | COc1cc(/C=N/NS(=O)(=O)c2ccc(C)c([N+](=O)[O-])c2)ccc1O |  | 8.36 µM (active)
22 | O=C(/C=C/c1cccc(Cl)c1)c1ccc([N+](=O)[O-])o1 | -11.4% | 
23 | COc1ccc(OC)c(C2CC(=O)N3CN(c4cccc(Cl)c4C)CSC3=C2C#N)c1 (configuration not stated) | 16.4% | 
24 | O=[N+]([O-])c1ccc(Sc2nc3ccccc3o2)c([N+](=O)[O-])c1 | 3.97% | 
25 | O=C(C1CC1)N1CCN(c2ccc(O)cc2)CC1 |  | 3.4 µM (active)
26 | N#Cc1c(N)sc(=S)c2c1CCCCC2 | 22.4% | 

Row | SMILES | inhibition | IC50
27 | Cc1ccc([C@@H]2[C@@H]3C(=O)N(c4ccccc4)C(=O)[C@@H]3[C@]3(C)C(=O)N(Cc4ccccn4)CC(=O)N23)o1 | -36.8% | 
28 | C#CCOCCOCCOCCNc1nc(N2CCN(C(=O)CCCCCCCCCCNC(=O)[C@H](CCCN=C(N)N)n3cc(C[C@@H](C)CC)nn3)CC2)nc(N2CCN(C(=O)CCCCCCCCCCNC(=O)[C@@H]([C@H](C)CC)n3cc(CCCCCN)nn3)CC2)n1 | 9.93% | 
29 | Cc1cccc(NC(=O)c2cc(Cl)nc3ccccc23)c1 | -15.5% | 
30 | Nc1ccc2nc(CCCCCCCCc3nc4ccc(N)cc4[nH]3)[nH]c2c1 |  | 6.38 µM (active)
31 | O=Nc1ccc(NOC(=O)c2ccccc2Br)cc1 |  | 22.1 µM (active)
32 | COc1ccc(N2CCC(CNC(=S)Nc3ccc(C)cc3C)C2)cc1 (configuration not stated) |  | 10.7 µM (active)
33 | CSc1nnc(-c2ccco2)c(-c2ccco2)n1 | -17.9% | 
34 | COc1cc(/C=N/n2cnnc2)ccc1OC(=O)c1ccncc1 |  | 5.68 µM (active)
35 | Cc1cc(C)n2nc(C(=O)N/N=C/c3ccc(O)cc3)nc2n1 |  | 2.32 µM (active)
36 | Nc1ncc(N=Nc2cc(C(=O)O)ccc2Cl)s1 |  | 12.4 µM (active)
37 | COc1ccc(N2CSC3=C(C#N)C(c4cc(OC)ccc4OC)CC(=O)N3C2)c(OC)c1 (configuration not stated) |  | 9.09 µM (active)
38 | CCc1ccc2cccc3c2c1N=CN3C |  | 8.65 µM (active)
39 | O=C(Nc1nc(-c2ccco2)c(-c2ccco2)s1)c1cnccn1 | 21.5% | 
40 | O=c1c2cc(N3CCOCC3)ccc2[nH]c(=S)n1Cc1ccco1 | 26.4% | 
41 | COc1cc(C=C(C(C)=O)C(C)=O)ccc1O |  | 3.76 µM (active)
42 | CNC(=S)NNC(=O)c1cc(C(C)(C)C)nn1Cc1ccc(F)cc1 | 26.2% [at 50 µM] | 
43 | COc1ccc(NC2SC(=O)N(C)C2=O)cc1 (configuration not stated) |  | 91 µM (active)
44 | O=c1[nH]c(/C=C\c2ccc(O)c(O)c2)nc(O)c1[N+](=O)[O-] |  | 5.5 µM (active)
45 | CC(C)C1N=C2c3ccccc3N=C(SCC(=O)c3ccc(O)c(O)c3)N2C1=O (configuration not stated) |  | 4.05 µM (active)
46 | COc1cc(/C=C2\SC(=S)N(NS(=O)(=O)c3ccccc3)C2=O)ccc1O |  | 12.1 µM (active)
47 | Nc1ccc2nc(CCCCCCc3nc4ccc(N)cc4[nH]3)[nH]c2c1 |  | 2.36 µM (active)
48 | Cc1ccc(CNC(=O)/C=C/c2ccc(S(=O)(=O)NCc3ccco3)cc2)cc1 | -32.3% | 
49 | O=[N+]([O-])c1c(NCCO)cc(Sc2nc3ccccc3s2)c2nonc12 | -15.8% | 
50 | CCN1CCC[C@H]1CNC(=O)c1c(O)c(Cl)cc(Cl)c1OC | 12.9% | 
51 | CCOc1cc(N2CCOCC2)c(OCC)cc1NS(=O)(=O)c1ccc(Cl)s1 |  | 6.56 µM (active)
52 | COc1cc(/C=N/NC(=O)c2ccc(Cn3cc([N+](=O)[O-])cn3)o2)cc(Br)c1O |  | 8.55 µM (active)

Row | SMILES | inhibition | IC50
53 | Oc1ccc(-c2nc3ccccn3c2NCc2ccco2)cc1 |  | 3.24 µM (active)
54 | N#Cc1c(Nc2ccccc2C(F)(F)F)s[nH]c1=O | -19.1% | 
55 | CC(=O)N1CCN(c2ccc(NCc3cccc4ccccc34)cc2)CC1 |  | 4.52 µM (active)
56 | Cc1ccc(CNc2ccc(N3CCOCC3)cc2)cc1 |  | 3.89 µM (active)
57 | Cc1c(N=C2C=C(Br)C(=O)C(Br)=C2)c(=O)n(-c2ccccc2)n1C |  | 50.9 µM (active)
58 | COC(=O)C1=C(C)N(Cc2ccccc2)C(=NCCCCO)N[C@H]1c1ccccc1 | 25.4% | 
59 | Cc1ccc(-c2c3c([nH]c(=S)c2C#N)CCCC3)o1 | 15.4% [at 50 µM] | 
60 | Cc1nonc1C(=O)N/N=C/c1ccc(O)c(O)c1 |  | 2.13 µM (active)
61 | COc1ccc(N2C3=C(CC4=C2CCCC4=O)C(=O)CCC3)cc1 | 19.4% | 
62 | Cc1cc(C)c2c(=O)n(CC(=O)NCCCN3CCN(c4ccccc4F)CC3)sc2n1 | 8.21% | 
63 | CN(C)c1ccc(N2C(=O)CC(Nc3ccc(N4CCOCC4)cc3)C2=O)cc1 (configuration not stated) |  | 4 µM (active)
64 | C=C(CC)C(=O)c1ccc(OCC(=O)O)c(Cl)c1Cl | 2.1% | 
65 | CCCC[n+]1c2ccccc2cc2ccccc21 | 9.88% | 
66 | O=c1nc2s/c(=C\c3ccco3)c(=O)n2nc1Cc1ccc(F)cc1 | 5.11% | 
67 | CC(=O)Oc1cc2oc(=O)cc(C)c2cc1OC(C)=O |  | 10.8 µM (active)
68 | Cc1[nH][nH]c(=O)c1C(c1ccc(-c2cccc(Cl)c2)o1)c1c(C)[nH][nH]c1=O | -31.4% | 
69 | Cc1ccc(NC(=O)COc2ccc(C3SCCS3)cc2)cc1 | -2.46% | 
70 | CC(=O)N1CC[n+]2c(-c3ccc([N+](=O)[O-])cc3)csc21 | 17.1% | 
71 | COc1cccc2c(N/N=C/c3ccc(O)c(O)c3)cc(C)nc12 |  | 10.2 µM (active)
72 | COc1cc(/C=N/NC(=O)CNC(=O)c2ccco2)ccc1O |  | 2.71 µM (active)
73 | C[C@@H]1NC(=O)[C@H](CCC(N)=O)NC(=O)c2cc([N+](=O)[O-])cc(I)c2NCC[C@@H](C(N)=O)NC1=O | -21.8% | 
74 | C=CCOc1ccccc1CNc1ccc2[nH]c(=O)[nH]c2c1 |  | 5.14 µM (active)
75 | Cc1cc(=O)[nH]c2ccc(S(=O)(=O)Nc3ccc(O)cc3)cc12 |  | 7.34 µM (active)
76 | CC(=O)CC1OC(=O)C(Br)=C1NCc1ccccc1 (configuration not stated) | 6.4% | 
77 | Oc1cc(O)cc(/C=C/c2ccc(O)c(O)c2)c1 | 21.8% [at 50 µM] | 
78 | CC(=O)c1cccc(NC(=O)N2CCCC2C(=O)NCc2ccccc2)c1 (configuration not stated) | -22.4% | 

Row | SMILES | inhibition | IC50
79 | Nc1c(C(=O)NC2CC2)sc2nc3c(c(-c4ccco4)c12)CC/C3=C/c1ccco1 | 25.9% | 
80 | COc1ccc(NC(=O)c2sc(=S)[nH]c2N)cc1 |  | 8.22 µM (active)
81 | COc1ccccc1CN(C(=O)CNC(=O)c1ccco1)C(C(=O)NCC1CCCO1)c1ccc(OC)c(OC)c1 (configuration not stated) | -33.5% | 
82 | Cc1oc(-c2cccs2)nc1CN1CCN(C(C)C)C(CCO)C1 (configuration not stated) | -11.3% | 
83 | COc1ccccc1N/C=C/C(=C(C#N)C#N)N(C)C | -8.12% | 
84 | O=C(NNC(=O)c1ccccc1-n1cccc1)c1ccc(Cl)cc1Cl | -18% | 
85 | COc1ccc(S(=O)(=O)N2CCN(CC(=O)Nc3cccc(OC)c3)CC2)cc1 | 27.5% | 
86 | O=C1CCCC(O)=C1N=Nc1ccc(C(=O)O)cc1 | -21.8% | 
87 | CC(C)C(=O)c1ccc(O)c(O)c1 |  | 1.71 µM (active)
88 | CCN=c1scc(C)n1/N=C/c1cc(Br)c(O)c(Br)c1 |  | 6.61 µM (active)
89 | C=CCN(c1ccc(C(=O)Nc2cccc([N+](=O)[O-])c2)cc1)S(C)(=O)=O | -6.02% | 
90 | COCc1cc(CN2CCN(CCc3ccccc3)C(CCO)C2)ccc1OC (configuration not stated) | -22.7% | 
91 | COc1ccc(NC(=O)N2CCCc3cc(C)ccc32)c(OC)c1 | -15.2% | 
92 | c1ccc(CNc2ncnc3ccccc23)cc1 |  | 4.18 µM (active)
93 | O=C(CSc1nc2ccccc2c(=O)[nH]1)c1ccc(O)c(O)c1 |  | 9.7 µM (active)
94 | Cc1ccc(NC(=O)COc2ccc(/C(N)=N/O)cc2)cc1C |  | 29.6 µM (active)
95 | C/C(CC(=O)Nc1ccc(N(C)C)cc1)=N\NC(=O)c1ccc([N+](=O)[O-])cc1Cl |  | 6.47 µM (active)
96 | O=C(Nc1ccc2[nH]c(=O)[nH]c2c1)c1cccc([N+](=O)[O-])c1 | -12.8% | 
97 | Cc1ccc(-c2nc(CN(Cc3cnn(C)c3)C(C)C)c(C)o2)o1 | -4.39% | 
98 | COc1cc(/C=N/NC(=O)c2cccs2)ccc1O |  | 4.58 µM (active)
99 | COc1cccc(CN2CCN(Cc3nc(-c4cccs4)oc3C)CC2CCO)c1 (configuration not stated) |  | < 1.56 µM (active)
100 | Cc1ccc(-c2nc3ncccn3c2NC2CCCCC2)o1 |  | 6.91 µM (active)
101 | O=C(O)/C=C/c1ccc(O)cc1 |  | 8.81 µM (active)
102 | CN(C)c1ccc(NS(=O)(=O)c2ccc(Cl)cc2)cc1 |  | 5.63 µM (active)
